Screening results (PubChem BioAssay)
CBFb RUNX1 block: CBF-beta/RUNX1 interaction disruption; Potency, µM (titrated, usually from 59.8 µM), without a hit: at the top dose activity, negative = inhibition, usual class: inhibitors; 230,000 tested, under 10 active; AlphaScreen CBFb-His/RUNX1-biotin binding, biochemical; AID 1477; further: % of control where 0% means no effect
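Read-out: AlphaScreen. Format: His-CBF-beta with biotinylated RUNX1 (30 nM each) preincubated 20 min, compound 15 min, Ni-chelate plus streptavidin beads 90 min; room temperature throughout.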
D3 antag: antagonists of human D3 dopamine receptor. P35462. max response, negative = inhibition, %. D3R cells, DiscoveRx beta-arrestin luminescence, antagonist mode; stronger effect = lower value. 2.5% of 360,000 active; in the data active means max response below about -50%; inconclusive means no clear call, values can overlap the other calls; further: on the % scale 0 is the no-effect control and ±100 the full control effect
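Cells plated overnight at 1500 cells/well, then exposed to library compounds with dopamine controls for 90 minutes at 37 degrees C. DiscoveRx reagent added for 30–60 minutes at room temperature; luminescence read, quantitative HTS format.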
MBNL1-CUG inh: blocks human MBNL1 binding to CUG repeat RNA; Q9NR56; 0.036% of 280,000 active; AID 2675; Potency, µM (doses to about 57.5 µM), for the others: top-dose activity change, negative = inhibition, hits mostly inhibitors; TR-FRET MBNL1-His/biotin-(CUG)12 binding, 665/545 ratio; active means well fitted inhibition curve with a large enough effect in the signal ratio, with a control signal flat, not every such curve was filed as active; inconclusive means small, poorly fitted or top-dose-only effect, or effect the other way, or a change in a side signal; inactive means no such curve, though single readings can be large or run the other way; the % refers to the signal ratio; further: potency means the concentration at half of the fitted maximal effect; on the % scale 0 is the no-effect control and ±100 the full control effect
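Compounds (final 92 nM to 58 uM) are added to His-tagged MBNL1 and biotin-(CUG)12, then terbium anti-His antibody and streptavidin-XL665 (5 nM final). After 60 min at room temperature, the 665/545 nm ratio is read.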
D3 ag: D3 dopamine receptor (human) agonism; 0.58% of 410,000 active; AID 652048; P35462; max activation, %; D3R DiscoveRx beta-arrestin cells, luminescence, 90 min; in the data active means max activation above about 30%; further: 0% is about no effect
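Agonist mode: compounds and dopamine controls were applied to plated cells for 90 min at 37 degrees C after an overnight attachment at 1500 cells/well. Luminescent read-out followed 30 - 60 minutes at room temperature with DiscoveRx detection reagent.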
Integrin act MD: activates integrin-mediated alleviation for muscular dystrophy; alpha7betagal myoblasts, beta-gal FDG fluorescence, 48 h; Potency, µM (titrated, usually from 38.3 µM), for inactives: at the top dose activation, usual class: activators; 0.064% of 350,000 active;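 further: potency means the concentration at half of the fitted maximal effect; 100% = response of the positive control SU9516; nearly all actives have a fitted effect of over 60% in size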
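Alpha7betagal+/- myoblasts (passage 13) were plated 16-24 hr, then exposed to compounds (1:260 dilution of DMSO stock) for 48 hours at 37C. After MPER lysis, β-galactosidase reporter activity was read as FDG fluorescence (ex 480/em 540) after 30 minutes.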
PTHR1 agonist: PTHR1 (human) receptor agonism; Q03431; HEK293 GP2 PTHR1 cells, GloSensor cAMP luminescence, 1 h; 0.075% of 410,000 active; Potency, µM (highest dose often 115 µM), for inactives: at the top dose activation, actives largely listed as activators; AID 743266; further: potency means the concentration at half of the fitted maximal effect; nearly all actives have a fitted effect of over 55% in size
Target sequence (Q03431 whole entry, looked up): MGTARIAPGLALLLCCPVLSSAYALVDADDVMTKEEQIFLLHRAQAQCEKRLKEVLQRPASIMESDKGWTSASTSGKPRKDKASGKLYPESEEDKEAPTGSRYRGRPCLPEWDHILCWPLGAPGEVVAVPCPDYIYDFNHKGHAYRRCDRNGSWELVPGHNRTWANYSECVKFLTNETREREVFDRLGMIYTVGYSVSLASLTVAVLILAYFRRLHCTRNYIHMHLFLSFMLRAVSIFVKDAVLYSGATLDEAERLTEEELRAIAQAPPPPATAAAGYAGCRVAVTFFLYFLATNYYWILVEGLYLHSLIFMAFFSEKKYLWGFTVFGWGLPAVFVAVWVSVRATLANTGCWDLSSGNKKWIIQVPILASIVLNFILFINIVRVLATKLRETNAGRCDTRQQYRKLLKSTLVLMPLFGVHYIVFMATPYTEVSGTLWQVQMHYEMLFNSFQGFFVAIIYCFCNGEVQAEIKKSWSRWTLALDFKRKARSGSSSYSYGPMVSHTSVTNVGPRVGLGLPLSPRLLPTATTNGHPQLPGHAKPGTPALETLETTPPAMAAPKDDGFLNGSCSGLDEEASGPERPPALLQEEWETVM
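HEK-293-derived GP2 cells expressing PTHR1 and a GloSensor cAMP reporter, 3,000/well, plated overnight, given luciferin plus IBMX (each 0.5 mM as added) for 1 h at 37 °C, then compound for 1 h at 37 °C. Luminescence was read after 15 min at room temperature.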
The depositor's hits bear a star; i = inactive; u = inconclusive; x = no result shown; [ ] = remark or other dose. Rows were chosen to be rich in hits. Some 2.8% of all compounds tested hit in one or more screens of this group. Unless noted, the call rests on the fitted dose curve; in most records, active means well fitted curve in the direction sought with a large enough effect; inconclusive means small, poorly fitted or top-dose-only effect, or another doubt; inactive means no such curve, though single readings can be large; an effect the other way counts as inactive or inconclusive.

SMILES	CBFb RUNX1 block	D3 antag	MBNL1-CUG inh	D3 ag	Integrin act MD	PTHR1 agonist
CCN(CC)CCn1c(NC(=O)c2ccc(C(F)(F)F)cc2)nc2ccccc21	6.6%	-54.2*	14.3%	-10.9	-9.8%	i
CCN(CC)CCCNC(=O)c1ccc2c3n(nc2c1)-c1ccc(Cl)cc1CO3	x	-116.4*	x	-65.7	-34.3%	6.6%
Cc1cc(NC(=O)CCC(=O)N(Cc2cccs2)C(C)(C)C(=O)NC2CCCCC2)no1	x	-12.1	0.8%	-9.0	1.7%	i
COC(=O)C[C@H]1c2cc(C(F)(F)F)ccc2S(=O)(=O)N1Cc1ccccc1OC	x	5.9	x	1.1	19.6%	-10.1%
C[C@H](O)[C@@H]1CN2CCc3c([nH]c4ccccc34)[C@@H]2C[C@@H]1N(C)C(=O)NC1CCCCC1	x	-58.0*	x	-14.9	-11.5%	0.9%
CCc1ccc(NC(=O)C(=O)NCCN2CCN(C(=O)c3ccco3)CC2)cc1	7.5%	25.4	-20.8%	72.5*	11.3%	-8.9%[57.5 µM]
c1ccc(SCCOCCN2CCOCC2)cc1	x	-7.0	-5.3%	-20.5	3.0%	i
O=C(NCc1ccco1)C(=O)NCC1OCCCN1S(=O)(=O)c1ccccc1 (stereo not drawn)	0.9%	u	-19.3%	-1.1	16.0%	i
CC(=O)Nc1c([N+](=O)[O-])cc2[nH]c(=O)[nH]c2c1[N+](=O)[O-]	7.8%	u	u	-5.1	15.0%	-24.6%
Cc1ccc(Sc2c(C)[nH]n(C(C)(C)C)c2=O)cc1	-2.4%	-13.1	2.8%	-0.5	23.7%[7.66 µM]	-11.8%[57.5 µM]
COc1ccc(OCCN2CCC(C(=O)NC(c3ccc(C)cc3)c3ccccn3)CC2)cc1 (stereo not drawn)	x	-73.7*	x	-17.6	x	-17.8%
CC(C)Oc1cc(F)ccc1-c1cc(C(=O)NCC2CCCCC2)[nH]n1	x	-83.5*	x	-10.5	x	-43.7%
CCCC(C)c1oc(=O)cc(O)c1C (stereo not drawn)	x	-2.9	x	60.4*	4.0%	i
C[C@H](CO)N1C[C@H](C)[C@@H](CN(C)Cc2ccc3c(c2)OCO3)Oc2ccc(NC(=O)Cn3cnnn3)cc2C1=O	x	-14.2	x	10.3	-7.9%	i
CCOC(=O)c1ccccc1NC(=O)c1cnc(N2CCOCC2)c2ccccc12	x	x	x	11.0	x	-13.4%
CN1CCN(C(=O)NC2CCCCC2)CC1	-0.7%	-53.8*	3.9%	-1.1	0.0%	-35.3%[57.5 µM]
COc1ccc(N2CCN(CCNC(=O)Nc3ccc(C)cc3Cl)CC2)cc1	x	-23.6	-0.6%	-11.8	0.9%	i
O=C(NC1CCN(Cc2ccccc2)CC1)c1ccccc1OCc1ccccc1Cl	x	-105.2*	-5.7%	-21.5	u	i
Cc1ccn2c(CNCCn3cccn3)c(C(=O)N3CCCCCC3)nc2c1	11.9%	-17.3	2.4%	-8.2	-7.3%	i
O=C(CCCn1c(=O)c2cccn2c2ccccc21)Nc1cccc(Cl)c1	x	x	x	-13.2	x	-37.8%
CC1Cc2ccccc2N1C(=O)Cn1cc(C(F)(F)F)ccc1=O (stereo not drawn)	x	-117.0*	x	-13.8	12.2%	-28.7%
CC1CCOC2(O1)C(=O)N(CN1CCN(c3cccc(Cl)c3)CC1)c1ccccc12 (stereo not drawn)	-3.3%	-57.5*	6.2%	-15.2	-0.2%	-1.2%[57.5 µM]
Cc1ccc(OCC(=O)Nc2oc(-c3ccccc3)c(-c3ccccc3)c2C#N)cc1	x	-27.0	x	8.1	-16.7%	-9.7%[57.5 µM]
O=C(Nc1nccs1)c1cc(-c2ccccc2)nc2ccccc12	-10.7%	16.2	x	44.1*	-17.9%	-7.3%
C[C@H](NC(=O)C1CC(=O)N(c2ccc3c(c2)OCO3)C1)C(=O)NC1CCCCC1 (stereo partly drawn)	x	-5.4	5.9%	6.7	-24.5%	-24.1%
SMILES	CBFb RUNX1 block	D3 antag	MBNL1-CUG inh	D3 ag	Integrin act MD	PTHR1 agonist
COC(=O)c1c(NC(=O)C2c3ccccc3Oc3ccccc32)sc2c1CCC(C)C2 (stereo not drawn)	x	x	x	-16.3	x	i
COCCN(C(=O)COC(=O)/C=C/c1ccc2c(c1)OCO2)c1c(N)n(Cc2ccccc2)c(=O)[nH]c1=O	x	-5.1	x	1.9	-15.1%	-17.5%
O=C(NCc1cccnc1)/C(=C/c1ccc([N+](=O)[O-])cc1)NC(=O)c1ccccc1	x	-2.8	x	31.5*	13.8%	i
C[C@@H](C(=O)Nc1ccc2ccccc2c1)[C@@H]1C[C@@]1(C)[C@@H](NC(=O)c1cnccn1)c1ccccc1	0.5%[2.36 µM]	-75.5*	-4.0%	-11.1	-22.7%	-24.8%
Cc1ccc(N=Cc2cc(Br)cc(Cl)c2O)cc1	-6.2%	-64.7*	8.8%	-28.0	12.5%	-28.6%
COc1cc(/C=C2\COC/C(=C\c3ccc(O)c(OC)c3)C2=O)ccc1O	3.8%	-90.2*	-18.6%	-27.0	0.0%	-25.2%
COc1cc(OC)c(C#N)c(S(=O)(=O)Cc2ccccc2)c1	2.9%	-15.9	0.3%	-9.4	26.4%	-6.2%[57.5 µM]
CCN1CCN(C(=O)c2ccc3c(=O)n(CCC4=CCCCC4)c(=O)[nH]c3c2)CC1	3.2%	-53.8*	-6.7%	-12.3	20.4%	12.0%
Cc1ccc(NC(=O)COc2ccccc2CNC(C)(C)CC(C)(C)C)cc1	-3.0%	-6.4	-8.4%	-10.6	14.1µM*	-4.5%
CCc1nc2c(OCCC3CCCCC3)cccn2c1N(C)C(=O)c1ccc(OC)cc1	x	-110.7*	x	-26.4	x	-69.4%
CC[C@@H](C)[C@@H]1CN([C@@H](C)CN2CCC[C@H]2CN2C(N)=NC[C@@H]2Cc2ccccc2)C(=N)N1CCCC1CCCC1	x	-1.0	x	-35.5	-3.7%	-4.2%
Cc1noc(C)c1S(=O)(=O)N(CC(=O)NCc1ccccc1Cl)c1ccc(C(C)C)cc1	x	x	x	4.9	x	-14.6%
CCN1C(=O)/C(=C/C=C2/SCCN2C)SC1=S	-5.8%	-16.7	u	-10.1	17.2%	-9.1%
OC(CNC1Cc2ccccc2C1)COc1ccc(Cl)cc1 (stereo not drawn)	13.4%	u	-8.8%	-10.8	5.2%	4.2%
CC1CCN(CCCNC(=O)c2cc3sccc3n2C)CC1	-4.8%	-85.8*	7.9%	-32.0	-2.7%[7.66 µM]	i
C=CCc1ccc(OCCCNCc2ccccc2)c(OC)c1	x	-78.9*	-0.3%	-21.4	-58.6%	-1.6%
Cc1ccc(Nc2nc(N/N=C/c3c[nH]c4ccccc34)nc(N3CCOCC3)n2)cc1	0.4%	-21.0	-2.3%	-15.1	-54.9%	-24.4%
NC(=O)c1cc(S(=O)(=O)N2CCc3ccccc3C2)cs1	x	6.7	-4.7%	9.4	-15.7%	-7.2%
Cc1ccc2c(c1)COc1c3ccc(C(=O)N[C@@H](CO)C(C)C)cc3nn1-2	-25.9%	0.0	u	0.0	3.7%	-38.2%
CCN1CCN(c2ncnc3scc(-c4ccc(OC)cc4)c23)CC1	x	-61.4*	-9.1%	-11.8	-10.2%	i
CC(=O)N1CCc2cc(C(=O)CN3CCN(c4cccc(Cl)c4)CC3)ccc21	1.4%	-50.0*	7.7%	-7.9	4.4%	-4.0%
Cc1nnc(SCC(=O)N2CCCCCC2)n(N)c1=O	-25.5%	4.2	-0.5%	-3.4	-40.0%	16.6%
CC(=O)N1CCN(c2ccc(Nc3ncnc4c3oc3ccccc34)cc2)CC1	-6.6%	-63.9*	-13.0%	16.4	-30.1%	-25.3%[57.5 µM]
